The panel holds about 83,000 compounds, 20% with a hit somewhere; the sample as a whole holds those more often.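 Assay: single dose, 48 h. Readout: percent growth (0 = no net growth; negative = cell death). Active: <10.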 The source made the active and inactive calls.
Experiments:
Assay in all cases: NCI-60 one-dose screen, 48 h (100 = growth as untreated, 0 = no growth, -100 = all killed)
Conditions in all cases: 10 µM unless noted
NCI-H23 lung = tested on: NCI-H23 lung
NCI-H226 lung = tested on: NCI-H226 lung
HOP-62 NSCLC = tested on: HOP-62 NSCLC
NCI-H460 lung = tested on: NCI-H460 lung
HOP-92 NSCLC = tested on: HOP-92 NSCLC
NCI-H522 lung = tested on: NCI-H522 lung
A549/ATCC NSCLC = tested on: A549/ATCC NSCLC
786-0 renal = tested on: 786-0 renal
COLO 205 colon = tested on: COLO 205 colon

Measured: growth

COC(CCCl)c1ccc(Cl)cc1 (stereo unspecified)
inactive: NCI-H23 lung 107% | NCI-H226 lung 101% | HOP-62 NSCLC 114% | NCI-H460 lung 107% | HOP-92 NSCLC 121% | NCI-H522 lung 74.6% | A549/ATCC NSCLC 95.4% | 786-0 renal 100% | COLO 205 colon 111%

Cn1c(=O)c2nc3c(=O)n(C)c(=O)n(C)c3nc2n(C)c1=O
inactive: NCI-H23 lung 95.1% | NCI-H226 lung 107% | HOP-62 NSCLC 93% | NCI-H460 lung 102% | HOP-92 NSCLC 127% | NCI-H522 lung 93.8% | A549/ATCC NSCLC 126% | 786-0 renal 91.2% | COLO 205 colon 126%

C/C(Cc1ccccc1)=N\O
inactive: NCI-H23 lung 109% | NCI-H226 lung 112% | HOP-62 NSCLC 118% | NCI-H460 lung 107% | HOP-92 NSCLC 84% | NCI-H522 lung 106% | A549/ATCC NSCLC 103% | 786-0 renal 102% | COLO 205 colon 116%

CC(c1ccccc1)N1C(=O)CSC1=S (stereo unspecified)
active: NCI-H460 lung 0.475% | NCI-H522 lung -14.2% | COLO 205 colon 1.28%
inactive: NCI-H23 lung 51.2% | NCI-H226 lung 83.2% | HOP-62 NSCLC 59.2% | HOP-92 NSCLC 47.5% | A549/ATCC NSCLC 78.8% | 786-0 renal 21.2%

— PubChem BioAssay (NCI)
